Compound activity deposited in PubChem by National Center for Advancing Translational Sciences (NCATS).
Compounds with a hit are over-represented: about 13% of the library has one in this group of screens.
A350 autofl: compounds fluorescent in Alexa 350 spectral region; Compound autofluorescence, 340/450 nm, Alexa 350 dye-equivalents; hits give high values; max dye-equivalent concentration, M; 59,000 compounds, 11% hits; AID 590; in the data active = max dye-equivalent concentration above about 10 nM; inconclusive = mostly about 1.1 nM to 9.6 nM
HSD17B inh: blocks hydroxysteroid 17-beta dehydrogenase activity; recombinant HSD17B10, NADH fluorescence kinetic; 75,000 compounds, 7.6% hits; Potency, µM (series often up to 57.1 µM), most hits filed as inhibitors; AID 893; Q99714;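 note: the protocol describes HADH2 (HSD17B10) and not the HSD17B4 of the title; nearly all actives have a fitted effect of over 70% in size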
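Enzyme plus compound, 15 min room temperature; substrate mix added (NAD+ 1 mM, beta-hydroxybutyryl-CoA 90 uM final); plates read kinetically for NADH fluorescence. HADH2 was His-tagged, E. coli-derived, 20 nM.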
GBA mod: alters purified human glucocerebrosidase activity; P04062; 48,000 compounds, 1.1% hits; Potency, µM; purified enzyme, resorufin glucoside fluorescence (screen aimed at inhibitors), 20 min; in the data active = potency below about 15 µM; inconclusive = mostly about 16 µM to 33 µM;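 note: the screen sought inhibitors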
Target sequence (P04062 whole entry, looked up): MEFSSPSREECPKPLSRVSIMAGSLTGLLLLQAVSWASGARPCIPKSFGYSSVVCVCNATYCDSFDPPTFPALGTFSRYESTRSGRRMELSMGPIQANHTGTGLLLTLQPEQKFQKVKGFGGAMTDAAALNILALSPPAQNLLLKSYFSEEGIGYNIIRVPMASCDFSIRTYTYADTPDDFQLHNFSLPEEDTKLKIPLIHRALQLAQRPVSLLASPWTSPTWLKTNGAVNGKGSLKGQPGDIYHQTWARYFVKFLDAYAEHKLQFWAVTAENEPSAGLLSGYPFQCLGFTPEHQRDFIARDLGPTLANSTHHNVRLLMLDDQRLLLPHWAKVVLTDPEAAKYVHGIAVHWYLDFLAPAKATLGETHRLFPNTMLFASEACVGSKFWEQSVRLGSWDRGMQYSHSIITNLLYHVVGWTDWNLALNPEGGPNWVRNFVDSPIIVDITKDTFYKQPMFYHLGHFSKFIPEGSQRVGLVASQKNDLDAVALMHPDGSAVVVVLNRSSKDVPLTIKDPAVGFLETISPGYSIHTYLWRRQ
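Normal human glucocerebrosidase (0.2 nM final) was assayed with resorufin β-D-glucopyranoside (30 uM final) in 50mM citric acid/KH2PO4, 10mM sodium taurocholate, 0.01% tween-20, pH 5.9. Compounds were titrated; fluorescence (Ex 548, Em 600) read after 20 min at RT.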
4-MU autofl: compound fluoresces in the 4-MU spectral region; 59,000 compounds, 11% hits; max dye-equivalent concentration, M; compound autofluorescence, 340/450 nm, 4-MU equivalents; hits give high values; in the data active = max dye-equivalent concentration above about 10 nM; inconclusive = mostly about 1.1 nM to 9.6 nM
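Intrinsic fluorescence at 340/450 nm (ex/em) was read after 15 min at room temperature in pH 8.0, 100 mM Tris. Each compound concentration expressed as 4-MU-equivalent concentration from a six-point 4-MU standard series on each plate.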
AID923: qHTS Assay for Allosteric/Competitive Inhibitors of Caspase-1: Spectroscopic Profiling in AFC Spectral Region | Potency, µM (titrated, usually from 57.5 µM), most hits filed as activators | 75,000 compounds, 1.1% hits | compound fluorescence, AFC spectral region (405/520 nm) | AID 923, 2007
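Titrations up to 57 uM read every 20 sec for 3 min (405/520 nm) with 50 nM caspase 1 and 5 uM Ac-WEHD-AFC, pH 7.5 HEPES buffer. Fluorescence-vs-time intercept gave baseline, scaled against on-plate AFC standard.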
HADH2 inhib: HADH2 (human) dehydrogenase inhibition. 73,000 compounds, 3.4% hits. Potency, µM (top dose mostly 57.1 µM), hits mostly inhibitors. Q99714. recombinant HADH2, NADH fluorescence, beta-hydroxybutyryl-CoA. AID 886; note: nearly all actives have a fitted effect of over 60% in size
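NADH fluorescence (ex 360/em 450 nm) read every 30 s for 4 min; activity taken as last-minus-first time point difference. Enzyme 20 nM, NAD+ 1 mM, beta-hydroxybutyryl-CoA 90 uM, pH 9.0 Tris buffer.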
Of the large screens only hits and unclear results are named; the others gave an inactive call; ! = not active in a repeat. Unless noted, calls come from the whole dose curve; as a rule, active = well fitted curve in the direction sought with a large enough effect; inconclusive = small, poorly fitted or top-dose-only effect, or another doubt; inactive = no such curve, though single readings can be large; an effect the other way counts as inactive or inconclusive.

CCOC(=O)C1CCCN(C(=O)c2sc3nc(-c4ccc(F)cc4)cn3c2C)C1 (centres undefined)	none
COc1ccc2c(c1)n([O-])c1c([n+]2=O)CCC1	A350 autofl 1.6e-07M, 4-MU autofl 1.4e-07M (no result: HSD17B inh, GBA mod, AID923, HADH2 inhib)
O=C(O)c1cc(-c2ccco2)nc2ccccc12	A350 autofl 2.2e-06M, HSD17B inh 25µM, 4-MU autofl 2e-06M, HADH2 inhib 25µM
O=C1c2ccccc2C(=O)c2c(NC3CCCCC3)ccc(Nc3ccc(S(=O)(=O)O)cc3)c21	HSD17B inh 3.2µM, HADH2 inhib 3.2µM (no result: GBA mod)
Cc1ccco1	none (no result: A350 autofl, GBA mod, 4-MU autofl)
COc1cc(NS(=O)(=O)c2ccc(N)cc2)nc(OC)n1	A350 autofl 2.1e-07M!, 4-MU autofl 1.8e-07M! (no result: GBA mod)
COc1ccc(CCN2CC(O)=C(c3nc4ccccc4c(=O)[nH]3)C2=N)cc1OC	A350 autofl inconclusive, HSD17B inh 32µM, 4-MU autofl inconclusive, HADH2 inhib inconclusive
Cc1ccc(-c2nnn(CC(=O)N(CC(=O)NC3CCCCC3)c3cnc4ccccc4c3)n2)o1	none
N#CC1=C2SCN(Cc3ccccc3)CN2C(=O)CC1c1cccs1 (centres undefined)	HSD17B inh inconclusive, HADH2 inhib 2µM (no result: A350 autofl, GBA mod, 4-MU autofl)
COc1ccc(OC)c(-c2cc(C(=O)Nc3c(C)nn(Cc4ccccc4Cl)c3C)no2)c1	A350 autofl 1.75e-08M, HSD17B inh 31.6µM, 4-MU autofl 2.74e-08M, HADH2 inhib 25.1µM
O=C(c1ccccc1)c1cccn1CC(=O)N1CCCCCC1	none
CCOC(=O)C1CCCN(c2cc(C)nc3cc(-c4ccc(F)cc4)nn23)C1 (centres undefined)	A350 autofl inconclusive, HSD17B inh 32µM, 4-MU autofl inconclusive, HADH2 inhib inconclusive
COc1cc2[nH]c(=O)n(CCCC(=O)N3CC=C(c4ccccc4)CC3)c(=O)c2cc1OC	A350 autofl 3.74e-08M, HSD17B inh 25.1µM, 4-MU autofl 2.58e-08M
O=C(NCCO)c1ccc(-n2c(=O)c(=O)[nH]c3ccccc32)cc1	none (no result: A350 autofl, GBA mod, 4-MU autofl)
c1cn(-c2cc(-c3ccc4c(c3)OCO4)ncn2)cn1	A350 autofl 3.4e-08M, HSD17B inh 25µM, 4-MU autofl 3.1e-08M, HADH2 inhib 25µM (no result: GBA mod)
COC(=O)c1ccc(CSc2ccc3nnc(-c4cccc(F)c4)n3n2)o1	HSD17B inh inconclusive, HADH2 inhib inconclusive (no result: A350 autofl, GBA mod, 4-MU autofl)
COc1cc(OC)c(NC(=O)c2c(-c3ccccc3)noc2C)cc1Cl	HADH2 inhib inconclusive
COc1c(F)c(F)c(C(=O)Nc2ccc3oc(-c4ccncc4)nc3c2)c(F)c1F	A350 autofl 7.27e-08M, HSD17B inh 25.1µM, 4-MU autofl 6.9e-08M
CC(C)NC(=O)N1CC[C@@]2(CCCN(C(=O)c3cc(C(F)(F)F)cc(C(F)(F)F)c3)C2)C1	none (no result: GBA mod)
COC1(OC)N=C(N)C2(C#N)C(c3ccc(F)cc3)C12C#N (centres undefined)	none
CCN(CC)S(=O)(=O)c1ccc(NC(=O)C(OC)c2ccccc2)cc1 (centres undefined)	none
COC(=O)NC(c1cccc(C)c1)[C@]1(C(C)=O)CCOC1=O (some centres undefined)	none (no result: A350 autofl, GBA mod, 4-MU autofl)
Cc1nc2ccccn2c1/C(O)=C1\C(=O)C(=O)N(CCCN(C)C)C1c1ccc(Cl)cc1 (centres undefined)	none (no result: A350 autofl, GBA mod, 4-MU autofl)
COc1cc(C2C(C#N)=C(N)Oc3cc(C)n(CC4CCCO4)c(=O)c32)cc2c1OCO2 (centres undefined)	A350 autofl inconclusive, HSD17B inh inconclusive, 4-MU autofl inconclusive
CCC(=O)N[C@@H]1CCc2cccc(OC)c2C1	none (no result: A350 autofl, GBA mod, 4-MU autofl)
COc1cc2[nH]c(=O)n(CCCCCC(=O)NCCCN3CCOCC3)c(=O)c2cc1OC	A350 autofl inconclusive, HSD17B inh inconclusive
Cc1nnc2sc(-c3ccc(NC(=O)c4ccc(-c5ccc(Cl)cc5Cl)o4)cc3)nn12	A350 autofl 9.4e-08M, HSD17B inh 16µM, 4-MU autofl 8.9e-08M
CCOc1ccccc1NS(=O)(=O)c1cccs1	A350 autofl 2.7e-08M, 4-MU autofl 2.6e-08M
CCC[C@@H]1C[C@@]1(CCC)C(NC(=O)c1ccccc1)c1cccc(Cl)c1 (some centres undefined)	none (no result: A350 autofl, GBA mod, 4-MU autofl)
